Screening results from PubChem.
Rows were chosen to be rich in hits. Some 3.4% of all compounds tested hit in one or more screens of this group.
PGC1a acetyl inh: PGC1a acetylation modulation, inhibitor mode. U2OS PGC1a acetylation, AlphaScreen anti-acetyl-lysine; with virally co-expressed GCN5 acetyltransferase. inhibition, % at 15.6 µM. 350,000 tested, 0.17% active;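 active = every replicate shows inhibition of at least 40%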
EWS-Fli block: blocks EWS/Fli oncoprotein-driven transcription. A673 NR0B1-luciferase reporter, viability-normalised. inhibition, % at 12.6 µM. 350,000 tested, 0.67% active;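 active = mean inhibition of at least 50% after viability correction, with every replicate also passing that limit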;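 note: firefly luciferase signal divided by Alamar Blue viability fluorescence both relative to DMSO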
PAX8 inh HTS: inhibitors of PAX8 transcriptional activity in RMG-I cells | RMG-I TPO-luciferase reporter, SteadyGlo, 24 h | inhibition, % at 12.6 µM | 360,000 tested, 1.2% active | AID 652154;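 active = mean replicate inhibition at least 60% with every replicate also reaching 60%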;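 note: luciferase light reporting Pax8 driven TPO promoter activity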
rRNA inh HTS: inhibits bacterial ribosomal RNA function over humanized ribosomes | E. coli WT GFP vs humanized-ribosome RFP mutants, fluorescence, 24 h; active compounds read low; DMSO median 0, no signal -100 | GFP signal change (wild-type ribosome), % (concentration not given with the values) | 350,000 tested, 1.6% active;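 active = significant combined selectivity score with lowered wild-type GFP, culture density cut under 30%, mutant RFP and density less affected; inactive = any of these conditions unmet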
SIRT5 inh: inhibitors of human sirtuin-5 desuccinylase; Purified SirT5, succinyl-peptide AMC, trypsin-coupled fluorescence; AID 652115; 330,000 tested, 1.1% active; inhibition, % at 15 µM; in the data active = inhibition above about 15%
Target sequence (Q9NXA8 whole entry, looked up): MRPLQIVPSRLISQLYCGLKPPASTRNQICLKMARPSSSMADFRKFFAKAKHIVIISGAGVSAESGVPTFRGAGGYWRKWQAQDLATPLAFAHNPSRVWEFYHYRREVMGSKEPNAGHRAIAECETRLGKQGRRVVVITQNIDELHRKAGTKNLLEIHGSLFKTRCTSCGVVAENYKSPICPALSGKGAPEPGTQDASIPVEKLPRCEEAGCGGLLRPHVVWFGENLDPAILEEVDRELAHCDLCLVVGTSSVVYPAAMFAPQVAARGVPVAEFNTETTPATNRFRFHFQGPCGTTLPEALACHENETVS
LGR2 inh: Drosophila LGR2 receptor signaling inhibition. HEK293 LGR2, CRE-luciferase, bursicon-stimulated, 4 h. inhibition, % at 9.99 µM. 380,000 tested, 0.35% active;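 active = drop in luminescence signal, shown as inhibition above about 50% in the replicate tests, limit read from the data, passing the limit was not always enough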;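 note: agonist challenge used bursicon conditioned medium at about half maximal strength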
Large screens that a line does not name were inactive.

Cc1ccc(S(=O)(=O)N(C)C[C@H]2Oc3c(NC(=O)c4ccc(-c5nccs5)cc4)cccc3C(=O)N([C@H](C)CO)C[C@@H]2C)cc1	none
CN(C)CC(=O)N1[C@H](CO)[C@H](c2ccccc2)C12CN(C(=O)c1cccc(F)c1)C2	none (no result: PGC1a acetyl inh, PAX8 inh HTS)
CC1(C)c2ccccc2C(=O)c2ccccc21	rRNA inh HTS -22.0 (no result: SIRT5 inh)
COC(=O)CC1=C(C)C(=O)CC2C(C)(C)CCCC12C (centres undefined)	SIRT5 inh 18.1 (no result: PAX8 inh HTS)
CC1CCCN(c2ncnc3c2cnn3-c2ccc(Cl)cc2)C1 (centres undefined)	EWS-Fli block 86, PAX8 inh HTS 76, LGR2 inh 97
Cc1ccc(S(=O)(=O)Nc2ccc3c(c2)CC(=O)N([C@@H](C)CO)C[C@@H](C)[C@@H](CN(C)Cc2ccc(C(F)(F)F)cc2)O3)cc1	PAX8 inh HTS 62 (no result: SIRT5 inh)
C[C@@H]1CN([C@H](C)CO)C(=O)c2cc(NC(=O)Nc3ccc(C(F)(F)F)cc3)ccc2O[C@@H](C)CCCCO[C@H]1CN(C)C(=O)NC1CCCCC1	PAX8 inh HTS 96
CC(C)=CC(=O)OCc1cc([N+](=O)[O-])cc2c1OCOC2	rRNA inh HTS -16
COc1ccc(Cn2c(-c3ccc(Br)cc3)c[n+]3ccccc23)cc1	rRNA inh HTS -30.4 (no result: PGC1a acetyl inh)
Cn1cnc(CCNC(=O)C[C@@H]2CC[C@@H]3[C@H](COC[C@@H](O)CN3C(=O)Nc3ccc(Cl)cc3)O2)c1	SIRT5 inh 19.5
COc1ccc(S(=O)(=O)N(C)C[C@@H]2Oc3ccc(NC(=O)Nc4cccc5ccccc45)cc3CC(=O)N([C@H](C)CO)C[C@@H]2C)cc1	none (no result: PAX8 inh HTS)
COc1cccc(C2CC(c3ccc(Br)cc3)=NN2C(=O)c2ccncc2)c1OC (centres undefined)	rRNA inh HTS -35, SIRT5 inh 112
Cc1cccc(-c2ccc([C@H]3[C@H]4CN(C(=O)c5cnccn5)CC(=O)N4[C@H]3CO)cc2)c1	none (no result: PGC1a acetyl inh, EWS-Fli block, PAX8 inh HTS, SIRT5 inh, LGR2 inh)
CCN(Cc1ccccc1)C(=O)C1CCN(c2ncnc3c2nc2n3CCCCC2)CC1	rRNA inh HTS -25 (no result: PGC1a acetyl inh)
Cn1cnc(S(=O)(=O)Nc2ccccc2N2CCOCC2)c1	SIRT5 inh 15.2
C[C@H](CO)N1C[C@H](C)[C@@H](CN(C)Cc2ccc(-c3ccccc3)cc2)Oc2c(NC(=O)Nc3ccc(C(F)(F)F)cc3)cccc2C1=O	SIRT5 inh 2.6
O=C1C(=Cc2cn(-c3ccccc3)nc2-c2ccc(OCc3ccc(Cl)cc3)cc2)SC(=S)N1CCS(=O)(=O)O	SIRT5 inh 37 (no result: PGC1a acetyl inh)
COc1ccc(NS(=O)(=O)c2ccc(N3CCCC3)c(NC(=S)Nc3cccc(C)c3C)c2)cc1	none (no result: PGC1a acetyl inh, EWS-Fli block, rRNA inh HTS, SIRT5 inh)
O=C(Cc1cccnc1)N1CC(=O)N2[C@H](CO)[C@@H](c3ccc(C#CC4CCCC4)cc3)[C@H]2C1	none (no result: PAX8 inh HTS)
CCOc1ccc(-c2noc(CCCC(=O)NC3CCCC3)n2)cc1OC	SIRT5 inh 19
C(#Cc1ccccc1)C[N+]1(CC#Cc2ccccc2)CCCC1	rRNA inh HTS -44
Cn1nc(-c2ccccc2)c(CO)c1Oc1cccc(C(F)(F)F)c1	none
COc1ccc(NC(=O)N[C@H]2CC[C@H](CCn3cc(-c4ccccc4F)nn3)O[C@@H]2CO)cc1	PGC1a acetyl inh 69
O=C(Nc1cccc(F)c1)N1CC(=O)N2[C@H](CO)[C@@H](c3ccc(Br)cc3)[C@H]2C1	none
COc1ccccc1/C=C(/C(=O)OCC(=O)Nc1ccc(N(C)C)cc1)c1ccccc1	none (no result: PGC1a acetyl inh, EWS-Fli block, rRNA inh HTS, SIRT5 inh)
COc1cccc(-c2ccc3c(c2)[C@@H]2[C@@H](CCN2C(=O)c2ccccc2F)[C@H](CO)N3C)c1	PAX8 inh HTS 71.6, SIRT5 inh 20.1
CN(C)CC#Cc1ccc([C@H]2[C@H]3CN(C(=O)C4CC4)CCCCN3[C@H]2CO)cc1	none (no result: rRNA inh HTS, LGR2 inh)
CCOc1cc(/C=C/C(=O)OCC(=O)NC2CCS(=O)(=O)C2)ccc1OCc1ccccc1 (centres undefined)	rRNA inh HTS -28 (no result: SIRT5 inh)
Cc1noc(C)c1S(=O)(=O)N(C)C[C@H]1OCCCC[C@H](C)Oc2ccc(NC(=O)NC3CCCCC3)cc2C(=O)N([C@@H](C)CO)C[C@@H]1C	none
COc1cccc(-c2ccc([C@H]3[C@@H](CO)N4C(=O)CN(C(=O)C5CCOCC5)C[C@@H]34)cc2)c1	none
CCOC(=O)CSC1=C(C#N)C(c2ccc(C)o2)CC(=O)N1 (centres undefined)	PAX8 inh HTS 64.7
Cc1ccc(-c2nc(N3CCN(C)CC3)c3ccccc3n2)cc1	rRNA inh HTS -26.6
Cc1cc(C)c(C#N)c(SCS(=O)Cc2ccc(Cl)cc2)n1 (centres undefined)	rRNA inh HTS -44 (no result: PAX8 inh HTS)
C[C@H](CO)N1C[C@H](C)[C@H](CN(C)C(=O)Cc2ccccc2)Oc2cc(C3=CCCCC3)ccc2S1(=O)=O	SIRT5 inh 15 (no result: PAX8 inh HTS)
Cc1cccc[n+]1CCCCCCCCCC[n+]1ccccc1C	none (no result: PGC1a acetyl inh)
C[C@@H]1CN([C@H](C)CO)C(=O)c2cc(NC(=O)Cc3ccccc3)ccc2O[C@@H](C)CCCCO[C@H]1CN(C)Cc1ccc(Cl)c(Cl)c1	PAX8 inh HTS 97.2 (no result: PGC1a acetyl inh)
Cc1ccc(N(CC(O)Cn2nc(C)cc2C)S(=O)(=O)c2ccc3ccccc3c2)cc1 (centres undefined)	rRNA inh HTS -30.5 (no result: PGC1a acetyl inh)
Cc1ccc(S(=O)(=O)N2C[C@@H]3O[C@@H](CNS(=O)(=O)c4ccccc4C)CC[C@@H]32)cc1	none (no result: PGC1a acetyl inh, PAX8 inh HTS, rRNA inh HTS, LGR2 inh)
CC(=O)OCC(=O)[C@@]12OC(C)(C)O[C@@H]1CC1C3C[C@H](F)C4=CC(=O)C=CC4(C)[C@@]3(F)C(O)CC12C (some centres undefined)	none (no result: PGC1a acetyl inh, rRNA inh HTS)
C[C@@H]1CN([C@@H](C)CO)C(=O)c2cc(NS(=O)(=O)c3cn(C)cn3)ccc2O[C@@H](C)CCCCO[C@@H]1CN(C)C(=O)Nc1cccc2ccccc12	none (no result: SIRT5 inh)
O=C(Nc1ccc([N+](=O)[O-])cc1)Nc1ccc(N2CCOCC2)c2nonc12	LGR2 inh 67 (no result: PGC1a acetyl inh)
O=C(Nc1nc2ccc(F)cc2s1)c1ccccn1	EWS-Fli block 84, PAX8 inh HTS 75, LGR2 inh 90 (no result: PGC1a acetyl inh)
COCC(=O)N1CC2(CN(Cc3cccnc3)C2)c2c(n(C)c3cc(OC)ccc23)[C@H]1CO	none (no result: PAX8 inh HTS)
C[C@H](CO)N1C[C@H](C)[C@@H](CN(C)S(=O)(=O)c2ccc(Cl)cc2)OCCCC[C@H](C)Oc2ccc(NS(C)(=O)=O)cc2C1=O	none
COc1ccc2[nH]c3c(=O)n4c(nc3c2c1)SCCC4	rRNA inh HTS -28.1
Cc1ccc(S(=O)(=O)Nc2ccc3c(c2)C(=O)N([C@H](C)CO)C[C@H](C)[C@H](CN(C)Cc2ccc(C(=O)O)cc2)OCCCC[C@H](C)O3)cc1	none
COc1ccc(-c2cc(C(F)(F)F)nc(S(=O)(=O)CCCC(=O)Nc3cccc(O)c3)n2)cc1OC	PAX8 inh HTS 63, LGR2 inh inconclusive (no result: SIRT5 inh)
C[C@@H]1C/C=C/C[C@H](c2ccc3c(c2)OCO3)NC(=O)[C@@H](C)N(C)C(=O)c2ccccc2O1	none (no result: PGC1a acetyl inh, EWS-Fli block, PAX8 inh HTS, SIRT5 inh, LGR2 inh)
COc1ccc(Cn2c(C3CC3)nc3ccc(NC(C)=O)cc3c2=O)cc1	none (no result: EWS-Fli block, PAX8 inh HTS, rRNA inh HTS, SIRT5 inh, LGR2 inh)
NC(CCc1ccccc1)c1csc(Nc2ccc(C(=O)c3ccccc3)cc2)n1 (centres undefined)	none
C[C@H](CO)N1C[C@H](C)[C@H](CN(C)C(=O)NC2CCCCC2)Oc2ccc(NC(=O)Cc3ccccc3)cc2CC1=O	none
COc1ccccc1NC(=O)N[C@@H]1CC[C@@H](CC(=O)N2CCC(Cc3ccccc3)CC2)O[C@@H]1CO	none
CC1(C)N=C(N)N=C(N)N1CCCCc1ccccc1	PAX8 inh HTS 72.6 (no result: SIRT5 inh)
CCN(CC)CCOC(=O)c1ccc(NC(=O)CCCN2C(=O)/C(=C\c3cccs3)SC2=S)cc1	rRNA inh HTS -27
CCOc1ccc(CCNC(=O)CCc2nc3ccccc3[nH]2)cc1OCC	rRNA inh HTS -19.8
